Screens from PubChem BioAssay.
An excerpt weighted towards active compounds, which were near 9.2% of everything screened.
NPC1 promoter act = NPC1 promoter activation. Huh7 NPC1 promoter luciferase reporter, 24 h. Potency, µM (doses to about 9.22 µM), without a hit: top-dose activation, most hits filed as activators. actives 2.4% (n = 320,000). AID 485313; note: % of control where 0% means no effect; nearly all actives have a fitted effect of over 60% in size
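Huh7 reporter cells (NPC1 promoter driving luciferase) are dosed with compound for 24 h at 37 °C, 5% CO2; luciferase detection reagent is then added and luminescence measured after 10 min at ambient temperature.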
Rab9 promoter act = Rab9 promoter activation | Huh7 Rab9 promoter-luciferase reporter, luminescence, 24 h | Potency, µM (series often up to 9.22 µM), without a hit: top-dose activation, negative = inhibition, actives largely listed as activators | actives 2.8% (n = 320,000) | AID 485297; note: % of control where 0% means no effect; nearly all actives have a fitted effect of over 60% in size
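Luminescence from Amplite-detected luciferase (10 minutes, ambient) reports Rab9 promoter activation. Before that, stable Rab9-luciferase Huh7 cells (1500/well, reduced-serum OP-MEM I plus 10% FBS) were exposed to compound for 24 hours at 37C.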
ELG1 genotox = genotoxicity induction in ELG1-luciferase HEK293T cells. actives 1.3% (n = 330,000). Potency, µM (titrated, usually from 46 µM), for the others: at the top dose activity change, positive = activation, hits mostly activators. HEK293T ELG1-luciferase reporter, luminescence, 16 h. AID 504466; note: % of control where 0% means no effect; nearly all actives have a fitted effect of over 60% in size
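HEK293T cells expressing luciferase-tagged ELG1 were exposed to compound or DMSO vehicle for 16 hr at 37 °C and 5% CO2. Luciferase activity was then measured with ONE-Glo after 30 min at room temperature.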
SMN2 splice enh = SMN2 splice variant enhancement; Potency, µM (top dose mostly 46.1 µM), for inactives: at the top dose activity change, positive = activation, usual class: activators; AID 1458; HEK293 SMN2-luciferase splicing reporter, luminescence, 30-36 h; actives 2.8% (n = 210,000); note: % of control where 0% means no effect; nearly all actives have a fitted effect of over 55% in size
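HEK293 cells carry an SMN2 minigene-luciferase reporter in which exon 7 inclusion puts luciferase in frame. Cells were seeded at 2000 cells/well, attached for 10-12 hours, then exposed to compounds for 30-36 hours at 37C before ONE-Glo luminescence.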
FLuc counter = firefly luciferase modulation, counter-screen for miR-21 project. purified FLuc, Km substrates, luminescence inhibition. Potency, µM (top dose mostly 57.5 µM), for the others: at the highest dose activity change, negative = inhibition, most hits filed as inhibitors. actives 6.9% (n = 360,000). AID 588342;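 note: plate controls were vehicle for no effect and reference inhibitor for full effect; nearly all actives have a fitted effect of over 55% in size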
Target sequence (P08659 whole entry, looked up): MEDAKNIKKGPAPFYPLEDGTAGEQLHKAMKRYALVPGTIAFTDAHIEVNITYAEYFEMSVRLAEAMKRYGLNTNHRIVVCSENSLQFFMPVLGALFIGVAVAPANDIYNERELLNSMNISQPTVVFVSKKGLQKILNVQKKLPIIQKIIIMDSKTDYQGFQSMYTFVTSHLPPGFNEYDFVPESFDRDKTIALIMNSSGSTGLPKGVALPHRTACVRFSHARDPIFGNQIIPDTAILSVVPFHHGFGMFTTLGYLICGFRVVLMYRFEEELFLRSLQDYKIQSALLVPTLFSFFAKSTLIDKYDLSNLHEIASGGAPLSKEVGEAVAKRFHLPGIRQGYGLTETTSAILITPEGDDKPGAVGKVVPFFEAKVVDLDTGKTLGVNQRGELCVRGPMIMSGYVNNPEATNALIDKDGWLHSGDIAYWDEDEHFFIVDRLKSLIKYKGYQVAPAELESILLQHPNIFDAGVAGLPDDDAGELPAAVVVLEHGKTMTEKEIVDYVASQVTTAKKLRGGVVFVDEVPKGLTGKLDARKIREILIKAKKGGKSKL
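Biochemical qHTS of compounds, final roughly 60 µM downward over six points, against 10 nM purified firefly luciferase using Km concentrations of substrates (10 uM D-luciferin, 10 uM ATP) in Tris acetate pH 7.5 buffer; luminescence output.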
ELG1 repair inh = ELG1-dependent DNA repair inhibition | Potency, µM (series often up to 46.1 µM), without a hit: at the highest dose activity change, negative = inhibition, hits mostly inhibitors | AID 504467 | actives 2.3% (n = 330,000) | HEK293T ELG1-luciferase reporter, luminescence, 16 h; DNA damage induced by 5-fluorouridine; note: % is set by controls: 0 for no effect and ±100 for the full control effect; nearly all actives have a fitted effect of over 55% in size
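HEK293T cells expressing luciferase-tagged ELG1 (2,000/well) received 5-Fluorouridine plus compound or DMSO for 16 hr at 37 °C. Luciferase was read by ONE-Glo luminescence after 30 min at room temperature.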
* hit, by the source's call. Calls come from the whole dose curve; as a rule, active = well fitted curve in the direction sought with a large enough effect; inconclusive = small, poorly fitted or top-dose-only effect, or another doubt; inactive = no such curve, though single readings can be large; an effect the other way counts as inactive or inconclusive. Potency is the fitted concentration of half-maximal effect.

Screening C=CCc1cccc2cc(-c3nc4ccc(C(=O)O)cc4[nH]3)c(=O)oc12 returned FLuc counter 0.43µM*.
COc1ccc2oc(C(=O)NCCc3ccccc3)c(C)c2c1 was read as NPC1 promoter act 0.45µM*, Rab9 promoter act inconclusive, ELG1 genotox inconclusive, FLuc counter inconclusive and ELG1 repair inh inconclusive.
`C/C=C\C=C/C(=O)Nc1cccc(C2=NOC3(C2)C[C@@H](C(N)=O)N(C(=O)c2ccccc2)C3)c1` (some centres undefined) gave NPC1 promoter act 3%, Rab9 promoter act 21%, ELG1 genotox 5%, FLuc counter 17µM* and ELG1 repair inh 23%.
For COc1cccc(OCc2cc(C(=O)N3CCN(C(C)=O)CC3)no2)c1 the results were NPC1 promoter act inconclusive, Rab9 promoter act 3.2µM*, ELG1 genotox inconclusive, FLuc counter inconclusive and ELG1 repair inh inconclusive.
`Cc1cccc(NC(=O)c2cnc3n(c2=O)CCS3)c1` gave NPC1 promoter act 3.5µM*, Rab9 promoter act 3.5µM*, ELG1 genotox inconclusive, SMN2 splice enh 11µM*, FLuc counter 12µM* and ELG1 repair inh inconclusive.
`CCC(=O)OCCCNc1nc(-c2ccc(Cl)cc2)nc2ccccc12` gave SMN2 splice enh 3% and FLuc counter -19%.
Screening CCOC(=O)C1=C(COC(=O)/C=C/c2ccccc2F)NC(=O)NC1C (centres undefined) returned NPC1 promoter act -3%, Rab9 promoter act 2%, ELG1 genotox 10%, FLuc counter 4% and ELG1 repair inh -5%.
CS(=O)(=O)c1cnc2c(-c3ccc(F)cc3)cnn2c1N was read as NPC1 promoter act 0.79µM*, Rab9 promoter act 1.1µM*, ELG1 genotox inconclusive, SMN2 splice enh inconclusive, FLuc counter 2.4µM* and ELG1 repair inh inconclusive.
`COC(=O)c1sc2ccccc2c1-n1cccc1C(=O)C(=O)Nc1ccc(F)cc1` gave NPC1 promoter act -8%, Rab9 promoter act -4%, ELG1 genotox -1%, SMN2 splice enh -24%, FLuc counter -3% and ELG1 repair inh 15µM*.
Screening CCCC1Oc2ccccc2C(=O)N(CC(=O)c2ccc3c(c2)OCCO3)C1=O (centres undefined) returned NPC1 promoter act 30%, Rab9 promoter act inconclusive, ELG1 genotox inconclusive, FLuc counter 6µM* and ELG1 repair inh inconclusive.
CCc1ccc(-n2nc3cc(C)c(NC(=O)c4cccc5ccccc45)cc3n2)cc1 was read as SMN2 splice enh -2% and FLuc counter inconclusive.
CCn1cc(/C=C/c2cc[n+](C)cc2)c2ccccc21 was read as NPC1 promoter act -42%, Rab9 promoter act -43%, ELG1 genotox -8%, FLuc counter 0% and ELG1 repair inh 2.9µM*.
Cc1nc(NCC(c2ccccc2)N(C)C)c2c(C)c(C)sc2n1 (centres undefined) was read as NPC1 promoter act -3%, Rab9 promoter act -3%, ELG1 genotox -2%, FLuc counter -2% and ELG1 repair inh -2%.
CCOc1cccc2cc(-c3nc4ccc(C(=O)O)cc4[nH]3)c(=O)oc12 was read as NPC1 promoter act inconclusive, Rab9 promoter act inconclusive and FLuc counter 0.38µM*.
For COc1ccccc1N1CCN(C(=O)c2ccc(-c3ccccc3)cc2)CC1 the results were NPC1 promoter act -2%, Rab9 promoter act -3%, ELG1 genotox 1%, FLuc counter 24µM* and ELG1 repair inh 9%.
Cc1cccn2c(CN3CCCN(C=O)CC3)c(C(=O)N(C)CCc3ccccc3)nc12 was read as NPC1 promoter act -2%, Rab9 promoter act 1%, ELG1 genotox 0%, SMN2 splice enh -6%, FLuc counter 3% and ELG1 repair inh 11%.
`COc1ccc(-c2nc3ccccc3o2)cc1NC(=O)c1ccc(-c2cccc(Cl)c2C)o1` gave SMN2 splice enh -3% and FLuc counter 6%.
For C=CC[C@@H](CC(=O)N(CCO)Cc1ccccc1)C(=O)N[C@H](COC(=O)[C@@H](CC=C)CC(=O)OC(C)(C)C)Cc1c[nH]c2ccccc12 the results were ELG1 genotox -10% and ELG1 repair inh 18µM*.
C/C=C/C=C\C(=O)Nc1cccc(C2=NOC3(C2)C[C@@H](C(N)=O)N(C(=O)c2cc([N+](=O)[O-])cc([N+](=O)[O-])c2C)C3)c1 (some centres undefined) was read as NPC1 promoter act -2%, Rab9 promoter act -1%, ELG1 genotox 2%, FLuc counter 7.6µM* and ELG1 repair inh -16%.
Screening CC(C)CN1C(=O)c2ccc(C(=O)Nc3ccccn3)cc2C1=O returned NPC1 promoter act inconclusive, Rab9 promoter act inconclusive, ELG1 genotox inconclusive, SMN2 splice enh -5%, FLuc counter 2.7µM* and ELG1 repair inh inconclusive.
Cc1nc(-c2cccc(NC(=O)Cc3ccccc3)c2)cs1 was read as NPC1 promoter act -2%, Rab9 promoter act 4%, ELG1 genotox -1%, SMN2 splice enh 3%, FLuc counter inconclusive and ELG1 repair inh inconclusive.
C#CCCCCCCCCCCCC(O)CC(O)COC(C)=O (centres undefined) was read as SMN2 splice enh -30%.
For Cc1cc(/C=C(/C#N)c2nc3ccccc3[nH]2)c(C)n1-c1cccc([N+](=O)[O-])c1 the results were NPC1 promoter act 10%, Rab9 promoter act 5%, ELG1 genotox -1%, SMN2 splice enh -17%, FLuc counter 5.4µM* and ELG1 repair inh 15µM*.
`O=C(Cn1c(-c2ccccc2)c[n+]2ccsc12)c1ccc(Br)cc1` gave NPC1 promoter act 0%, Rab9 promoter act 1%, ELG1 genotox -7%, SMN2 splice enh -6%, FLuc counter -2% and ELG1 repair inh inconclusive.
COCCN(CCOC)c1nc(C)nc2c1nc(-c1ccccc1)n2CCN1CCOCC1 was read as SMN2 splice enh -11%.
Screening CC(C)(C)c1ccc(/C=C(\C#N)C(=O)Nc2ccccn2)cc1 returned NPC1 promoter act 2%, Rab9 promoter act -2%, ELG1 genotox -5%, FLuc counter 8.5µM* and ELG1 repair inh -5%.
Cc1c(NC(=O)/C(C#N)=C\c2cccs2)c(=O)n(-c2ccccc2)n1C was read as NPC1 promoter act -2%, Rab9 promoter act -7%, ELG1 genotox 2%, SMN2 splice enh 15%, FLuc counter -5% and ELG1 repair inh 6%.
CCn1c(CN2CCCCC2)nc2cc(NC(=O)c3cccc([N+](=O)[O-])c3)ccc21 was read as FLuc counter -1%.
For COc1ccc(-c2nnc(-c3cc(OC)c(OC)c(OC)c3)o2)cc1OC the results were NPC1 promoter act -4%, Rab9 promoter act 0%, ELG1 genotox -10%, SMN2 splice enh inconclusive, FLuc counter -3% and ELG1 repair inh 23µM*.
